# The list is not random: actives were taken first. Their share in the collection is about 3.7%.
# GPR32 ag: activates human resolvin D1 receptor GPR32. O75388. CHO-K1 GPR32 beta-arrestin PathHunter luminescence, 90 min; zero percent set by DMSO-only wells. activation, % at 76.9 µM. 48,000 compounds, 2.5% hits. AID 1346428;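 active means activation of at least 60% and not above a set upper limit, about 1 call in 100 departs from these limits; inconclusive means activation of 40% to 60%, or above that upper limit; inactive means activation under 40%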; further: 0% is about no effect
# Target sequence (O75388 whole entry, looked up): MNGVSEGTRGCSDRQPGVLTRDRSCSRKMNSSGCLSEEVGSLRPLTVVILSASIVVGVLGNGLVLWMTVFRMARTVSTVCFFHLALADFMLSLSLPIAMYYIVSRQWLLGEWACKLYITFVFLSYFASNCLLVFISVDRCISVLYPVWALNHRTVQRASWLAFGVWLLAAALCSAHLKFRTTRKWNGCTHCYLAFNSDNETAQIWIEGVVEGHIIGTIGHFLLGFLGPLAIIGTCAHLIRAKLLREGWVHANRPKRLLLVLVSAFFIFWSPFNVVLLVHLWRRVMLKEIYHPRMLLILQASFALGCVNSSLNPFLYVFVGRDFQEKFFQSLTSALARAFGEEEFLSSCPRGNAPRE
#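 Readings come from a cell-based beta-arrestin complementation format: CHO-K1 GPR32 stable cells (2,500/well) treated 90 min with compounds, then beta-Gal substrate added for 1 h before chemiluminescence imaging.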
# HTT-AS promoter: HTT-AS promoter activation | HEK293 HTT-AS promoter firefly luciferase reporter, 24 h; response scale: percent change from vehicle, -100% = no light | Potency, µM (series often up to 57.5 µM), without a hit: at the highest dose activity change, positive = activation, most hits filed as activators | 48,000 compounds, 0.24% hits; further: potency means the concentration at half of the fitted maximal effect; nearly all actives have a fitted effect of over 55% in size
#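 Luminescence was read after Dual-Glo reagent and a 10 min room-temperature incubation. Values were normalized to vehicle (0% activity) and zero RLU (-100% activity). Reporter HEK293 cells had been exposed to compounds (up to 57.5 uM final) for 24 h.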
# HTT prom inh: HTT promoter inhibition; Potency, µM (doses to about 57.5 µM), inactives show top-dose activity change, negative = inhibition, usual class: inhibitors; 48,000 compounds, 0.93% hits; HEK293 HTT promoter firefly luciferase reporter, 24 h; further: potency means the concentration at half of the fitted maximal effect; nearly all actives have a fitted effect of over 50% in size
#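 Luminescence was read after Dual-Glo reagent and a 10 min room-temperature incubation. Values were normalized to vehicle (0% activity) and zero RLU (-100% activity). Reporter HEK293 cells had been exposed to compounds (up to 57.5 uM final) for 24 h.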
# * = called active by the depositor; ? = inconclusive; . = no result given; [ ] = dose if it differs, or a comment. Unless noted, the call rests on the fitted dose curve; in most records, active means well fitted curve in the direction sought with a large enough effect; inconclusive means small, poorly fitted or top-dose-only effect, or another doubt; inactive means no such curve, though single readings can be large; an effect the other way counts as inactive or inconclusive.
SMILES,GPR32 ag,HTT-AS promoter,HTT prom inh
CCN(CC)CCN,-9,-5%,12%
Cc1ccc2nc(-c3ccc(Cl)s3)c(Nc3ccc4c(c3)OCCO4)n2c1,-30,4.5µM*,41%
Cc1ccc(Cn2c(=O)c3cccnc3n(CC(=O)Nc3cc(Cl)ccc3C)c2=O)cc1,-2,13%,-10%
Cc1[nH]c2ccc(C(=O)N3CCN(c4ccccc4F)CC3)cc2c1C,0,-16%,-3%
CCN(CC)Cc1ccc2cc(COC(=O)Nc3ccc(C(=O)NO)cc3)ccc2c1,.,12%,161%
COc1ccc(-c2cc(-c3ccccc3)nc(SCC(=O)Nc3ccccc3F)c2C#N)cc1,-3,-3%,-6%
COc1ccc(Cl)cc1NC(=O)Cn1c(=O)oc2cc(S(=O)(=O)N3CCCCCC3)ccc21,7,-22%,?
CCOC(=O)c1[nH]c(C)c(C(=O)NCCc2ccccc2)c1C,85*,7.9µM*,38%
CCOCCn1ccc2c(OCC(=O)Nc3cccc([N+](=O)[O-])c3)cccc2c1=O,3,-25%,?
Cc1ccc(-n2ncc3c(N4CCCCC4)ncnc32)cc1Cl,14,-84%,-86%
Cc1ccc(NC(=O)CCS(=O)(=O)c2ccc(Br)s2)c(Br)c1,71*,-18%,-17%
COc1ccc(C2=C(C)C(=O)N(Cc3ccc(C(=O)Nc4ccc(F)cc4C)cc3)S2(=O)=O)cc1,-13,-49%,10µM*
CCn1c2ccccc2c2cc(CN3CCN(Cc4ccc(OC)c(OC)c4)CC3)ccc21,-22,-32%,-20%
Cc1ccc(CCNc2ncnc3onc(-c4ccc(Cl)cc4)c23)cc1,4,-22%,?
S=C(NCc1ccc2c(c1)OCO2)N1CCN(c2ncnc3c2oc2ccccc23)CC1,.,-16%[116 µM],?
CCC(Oc1ccccc1)C(=O)N1CCN(Cc2cc(=O)n3nc(-c4cccc(C)c4)sc3n2)CC1 (configuration not stated),61*,-41%,?
COc1ccc(OCC(=O)Nc2cc(-c3ccccc3F)nn2-c2ccccc2)cc1,91*,13%,4%
CCCCOCc1cc(CN2CCN(c3cccc(Cl)c3)CC2)c(O)c2ncccc12,11,-39%,?
COc1ccccc1CNC(=O)c1ccc(-c2nc(CN3CCc4ccccc43)c(C)o2)cc1,-12,-37%,18µM*
C#C[C@]1(O)CC[C@H]2[C@@H]3CCC4=CC(=O)CC[C@@H]4[C@H]3CC[C@@]21C,69*,-7%,7%
CCCCOc1ccccc1C1CC(=O)Nc2cc(C)c(C)cc21 (configuration not stated),-1,-31%,?
Cc1noc(C)c1S(=O)(=O)N(CC(=O)Nc1ccc(C(F)(F)F)cc1)c1ccc(C(C)C)cc1,10,-42%,?
CC(NC(=O)Cn1c(=O)oc2cc(S(=O)(=O)N3CCCCCC3)ccc21)c1ccccc1 (configuration not stated),-24,-3%,-14%
O=c1cc2nc(-c3ccccc3F)nc(SCc3ccc(Br)cc3)n2[nH]1,108*,-8%,-10%
O=C(CSc1nccn1Cc1ccco1)Nc1cccc(F)c1,-4,15%,10%
SMILES,GPR32 ag,HTT-AS promoter,HTT prom inh
O=C(Nc1ccc(Cl)cc1)C1CCN(S(=O)(=O)c2ccc(Br)s2)CC1,?,-44%,?
COc1ccc(CCNC(=O)c2c(C)nn(-c3ccc(F)cc3)c2-n2cccc2)cc1OC,17,-34%,20µM*
CCOC(=O)C(Cc1ccccc1)NC(=O)Cn1nnc(-c2ccc(C)cc2)n1 (configuration not stated),62*,-2%,1%
CCN1CCC(n2cc(CNc3cc(Cl)c4ncc(C#N)c(Nc5ccc(F)c(Cl)c5)c4c3)nn2)CC1,.,-2%,7%
CCOc1ccc(CCNC(=O)CCc2c(C)nc3cc(-c4ccccc4OC)nn3c2C)cc1,-10,-81%,13µM*
c1ccc(C(O[C@H]2CCCN(CCc3ccc4c(c3)OCO4)C2)c2ccccc2)cc1,-7,-5%,1%
O=C(Nc1ccc(Oc2ccccc2)cc1)c1ccc(F)c(S(=O)(=O)N2CCN(c3cccc(Cl)c3)CC2)c1,5,-44%,?
COc1ccc(Cn2c(C(=O)O)c(CNCCc3ccco3)c3ccc(OC)cc32)cc1,1,-17%,-25%
O=C(CCCl)NCc1ccccc1,-15,-9%,6%
O=C(CSc1nc(Nc2ccccc2)c2ccccc2n1)c1ccc(Cl)cc1,108*,-42%,-17%
CC=C1NC(=O)[C@H]2CSSCCC=C[C@H](CC(=O)N[C@H](C(C)C)C(=O)N2)OC(=O)[C@H](C(C)C)NC1=O,.,?,20%
COc1ccc(CC(=O)NCCc2csc(-c3cccc(F)c3)n2)cc1OC,28,-17%,-32%
O=S(=O)(Nc1nc2n(n1)C(c1ccc(F)cc1)C=C(c1ccc(Cl)cc1)N2)c1ccccc1 (configuration not stated),95*,-10%,-4%
Cc1sc(-n2cccc2)c(C(C)NC(=O)Nc2ccccc2Cl)c1C (configuration not stated),-17,-26%,?
CCOc1ccccc1CNCc1cccn1-c1nnc(N2CCN(c3ccccc3)CC2)s1,48,-46%,25µM*
Cc1noc(C)c1S(=O)(=O)N1CCC(C(=O)N2CCN(c3ccccc3)CC2)CC1,18,-23%,-26%
CC(=O)N(CC(=O)N(C)C)c1ccccc1,-6,-25%,1%
Cc1cccc(-c2noc(CN(C(=O)c3ccc(C)c(C)c3)C(C)C)n2)c1,15,-27%,-27%
Cc1cc(Nc2cccc(C(F)(F)F)c2)nc2ccc(NC(=O)Cc3ccc(Cl)cc3)cc12,19,-46%,?
Fc1ccccc1N1CCN(c2nnc(C(F)(F)F)c3nnn(Cc4ccccc4)c23)CC1,-1,-6%,1%
COc1ccc(CN2CCc3c(c(=O)n4ncc(C(=O)N5CCN(c6ccccc6OC)CC5)c4n3C)C2)cc1,14,-88%,1.8µM*
Fc1ccc(-c2noc3ncnc(NCCc4ccc(Cl)cc4)c23)cc1,13,-46%,?
COc1ccc(Cn2c(SCC(=O)Nc3ccc(OC)cc3)nc3ccccc32)cc1,16,-30%,?
COC(=O)Cn1c(=O)c2cccn2c2ccc(F)cc21,-6,-15%,-9%
Cc1ccccc1-c1nc2scc(CCNS(=O)(=O)c3ccccc3)n2n1,75*,-16%,-37%
SMILES,GPR32 ag,HTT-AS promoter,HTT prom inh
CC(=O)/C=C/C=C1/C2CCC(C2)C1(C)C (configuration not stated),-14,0%,5%
Cc1cc(C)cc(-n2nnc(-c3nsc(NC(=O)c4ccccc4Cl)n3)c2C)c1,?,-22%,-13%
COc1cc(CNCCSc2nnnn2C)ccc1OCc1ccccc1C,73*,0%,9%
COC(=O)c1cc(Cl)ccc1NS(=O)(=O)C(F)(F)F,-4,-2%,-5%
C#C[C@]1(O)CC[C@H]2[C@@H]3CCc4cc(OC)ccc4[C@H]3CC[C@@]21C,69*,5%,14%
COc1ccccc1NC(=O)c1c(NC(=O)Cc2ccccc2)sc2c1CCC(C(C)(C)C)C2 (configuration not stated),-4,15%[11.5 µM],-3%[11.5 µM]
COc1ccccc1[C@H](c1cccc2ccccc12)[C@@](C)(C#N)C(=O)N1CCC(c2cccc(C(F)(F)F)c2)CC1,.,-11%,-4%

# Screens as filed in PubChem BioAssay.
